Data on eleven molecules can be found in PubChem BioAssay (NCATS).

Inconclusive results are not listed. The source made the active and inactive calls. Unless noted, the call rests on the fitted dose curve; in most records, active means well fitted curve in the direction sought with a large enough effect; inconclusive means small, poorly fitted or top-dose-only effect, or another doubt; inactive means no such curve, though single readings can be large; an effect the other way counts as inactive or inconclusive.

The target in assay [1] is Furin (Homo sapiens) (UniProt P09958). Briefly: Furin counterscreen qHTS for Zika virus inhibitors (AID 1347149). Further: nearly all actives have a fitted effect of over 70% in size. Further: potency means the concentration at half of the fitted maximal effect.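 On activity change, negative = inhibition: purified recombinant full-length human furin enzyme at 5 nM; fluorescence gain from furin cutting a BOC-RVRR-AMC peptide substrate over 15 min; top concentration of the series differs between compounds; plate controls were no-inhibitor control for no effect and no-enzyme control for full effect.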 In short, it runs like this:
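Fluorogenic cleavage of BOC-RVRR-AMC (2 microM final, Km ~15 µM) was monitored (ex 340, em 450 nm) at 37C after 15 min RT preincubation of 5 nM furin with compounds in HEPES pH 7.0 buffer with CaCl2 and Triton X-100. Percent inhibition was fitted to a 4-parameter Hill curve.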
On the technique in general: Counterscreens check selectivity or assay interference.

Assay [2] in a line: Confirmatory screen GU Rhodamine qHTS for Zika virus inhibitors qHTS (AID 1347157).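 Further: plate controls were no-inhibitor wells for no effect and no-enzyme wells for full effect; nearly all actives have a fitted effect of over 70% in size.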 A digest of the protocol: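 Noncovalent NS2B hydrophilic domain/NS3 protease complex (25 nM final) in 10 mM Tris-HCl pH 8.0, 0.01% Tween 20, preincubated 15 min with compounds (up to 114 microM), then 1.5 microM Rhodamine110 substrate. Fluorescence change over 15 min fitted to 4-parameter Hill.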

Assay [3] can be described thus: Tertiary RLuc qRT-PCR qHTS assay for Zika virus inhibitors (AID 1347169). Further: top concentration of the series differs between compounds; on the % scale 0 is the no-effect control and ±100 the full control effect; nearly all actives have a fitted effect of over 55% in size. In short, it runs like this:
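Orthogonal cell-based infection assay using recombinant ZIKV-RLuc (Cambodian) in Vero cells; compound added prior to virus at MOI 1-2. Incubation lasts 48-72 hrs at 37 degrees C before live-cell Renilla substrate is added and luminescence measured.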
A general note: In qPCR the cycle at which signal appears reflects the starting amount.

Assay [4] has as its target Cytochrome P450 3A4 (Homo sapiens) (UniProt P08684). Briefly: qHTS Assay for Inhibitors and Substrates of Cytochrome P450 3A4 (AID 884). Further: on the % scale 0 is the no-effect control and ±100 the full control effect; nearly all actives have a fitted effect of over 50% in size. A digest of the protocol: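 20 nM human CYP3A4 with 25 uM Luciferin-PPXE (at KM) in 200 mM KPO4, preincubated 10 min with compound; NADPH regeneration started a 60 min RT reaction. Luciferin detected by luminescence, normalized to 57 uM ketoconazole as full inhibition.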
(qHTS replaces the single test concentration by a dilution series.)

Assay [5] in a line: Confirmation and Secondary Assay for Modulators of Hemoglobin Beta Chain Splicing at IVS2 654 locus (AID 910).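 Further: HeLa cells stably carrying EGFP split by mutant beta-globin IVS2-654 intron; % of control where 0% means no effect.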 A digest of the protocol: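 HeLa cells stably expressing EGFP interrupted by β-globin IVS2-654 intron, seeded overnight in Opti-MEM/2% FCS, then treated 2 days at 37 °C. Restored splicing read as total peak GFP intensity per well by laser scanning cytometry (488 nm excitation, 500–520 nm emission); 500 nM antisense PNA as control.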

Assay [6] can be described thus: Confirmation and Secondary Assay for Modulators of Hemoglobin Beta Chain Splicing at IVS2 705 locus (AID 930).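 Further: HeLa cells stably expressing the EGFP-705 splicing reporter; GFP fluorescence per well restored by corrected splicing of the IVS2-705 intron in EGFP; % of control where 0% means no effect.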 A digest of the protocol:
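Assay measures total GFP intensity per well in HeLa EGFP-705 cells after 2 days with compound; mis-splicing normally truncates EGFP, so fluorescence indicates corrected splicing.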

Assay [7] in a line: qHTS Assay for Lipid Storage Modulators (AID 1519; calls by dose curve; on activity change, negative = inhibition: on the % scale 0 is the no-effect control and ±100 the full control effect). To be noted: Drosophila S3 cells, BODIPY lipid droplet/cell ratio, laser cytometry, cells loaded with oleic acid. In short, it runs like this: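 Cells seeded at 5,000 per well were treated with compounds over a concentration series and loaded with oleic acid (400 uM, as added). Lipid droplet fluorescence (488 nm excitation, 500-530 nm channel) was read by laser-scanning cytometry and normalized to 20 uM Triacsin C.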

Assay [8] has as its target Ubiquitin carboxyl-terminal hydrolase 1 (Homo sapiens) (UniProt O94782). Briefly: Inhibitors of USP1/UAF1: Pilot qHTS (AID 504865).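 Further: rhodamine fluorescence freed from ubiquitin-rhodamine substrate followed over time; top concentration of the series differs between compounds; on the % scale 0 is the no-effect control and ±100 the full control effect; nearly all actives have a fitted effect of over 35% in size.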 In short, it runs like this:
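Kinetic fluorescence assay: 1nM USP1/UAF1, 15 min compound preincubation, then 150nM Ub-Rho; 480/540 nm.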

A short description of assay [9]: ZIKV-mCherry secondary qHTS for Zika virus inhibitors (AID 1347158). Further: top concentration of the series differs between compounds. A digest of the protocol: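 Vero cells, 5,000/well, plated overnight at 37 °C, then compound added and infected with recombinant ZIKV-mCherry at MOI 1 for 48-72 h. PFA-fixed, Hoechst nuclear stain, high-content imaging; cells with mCherry intensity above 450 RFU scored infected, reported as percent infection.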

In assay [10] the test system is Zika virus NS2B-NS3 protease (linked). Briefly: 384 well plate NINDS AMC confirmatory qHTS for Zika virus inhibitors (AID 1347163). Further: nearly all actives have a fitted effect of over 50% in size. Further: potency means the concentration at half of the fitted maximal effect.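 On activity change, negative = inhibition: fluorescence of AMC released from Ac-VKTGKR-AMC peptide cleaved by the protease; top concentration of the series differs between compounds; 0% = no-inhibitor control and -100% = no-enzyme control.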 In short, it runs like this: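 Linked protease 5/30/60 nM final; cpds up to 1 mM final, ~15 min preinc. Substrate Ac-VKTGKR-AMC 30 microM final. RT, dark, 25 min; FI ex 355/em 460; normalized to no-enzyme/no-inhibitor ctrls.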
The subject of assay [11] is Zika virus NS2B-NS3 protease (linked construct). Briefly: 384 well plate NINDS Rhodamine confirmatory qHTS for Zika virus inhibitors (AID 1347164). Further: potency means the concentration at half of the fitted maximal effect; nearly all actives have a fitted effect of over 65% in size. In short, it runs like this:
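Compounds are incubated about 15 minutes with linked protease (5, 30 or 60 nM final). Rhodamine 110-tagged Ac-LKRR substrate (10 microM final) is added and fluorescence measured after 25 minutes.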

Assay [12] has as its target Calcium and integrin-binding protein 1 (Homo sapiens) (UniProt Q99828). Briefly: Primary qHTS for Identification of Calcium Integrin Binding Protein 1 (CIB1) Competitor (AID 1508620).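 Further: GST tagged CIB1 binding a fluorescein labelled alphaIIb integrin peptide tracer; top concentration of the series differs between compounds; on the % scale 0 is the no-effect control and ±100 the full control effect.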 In short, it runs like this:
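Fluorescence polarization competition: GST-tagged CIB1 (1 uM final) preincubated with compound 15 min at room temperature, then FITC-labelled alphaIIb peptide (100 nM final) added. After 15 min at room temperature, polarization read at Ex 480/Em 540.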

Furin (Homo sapiens), sequence (P09958 whole entry, looked up): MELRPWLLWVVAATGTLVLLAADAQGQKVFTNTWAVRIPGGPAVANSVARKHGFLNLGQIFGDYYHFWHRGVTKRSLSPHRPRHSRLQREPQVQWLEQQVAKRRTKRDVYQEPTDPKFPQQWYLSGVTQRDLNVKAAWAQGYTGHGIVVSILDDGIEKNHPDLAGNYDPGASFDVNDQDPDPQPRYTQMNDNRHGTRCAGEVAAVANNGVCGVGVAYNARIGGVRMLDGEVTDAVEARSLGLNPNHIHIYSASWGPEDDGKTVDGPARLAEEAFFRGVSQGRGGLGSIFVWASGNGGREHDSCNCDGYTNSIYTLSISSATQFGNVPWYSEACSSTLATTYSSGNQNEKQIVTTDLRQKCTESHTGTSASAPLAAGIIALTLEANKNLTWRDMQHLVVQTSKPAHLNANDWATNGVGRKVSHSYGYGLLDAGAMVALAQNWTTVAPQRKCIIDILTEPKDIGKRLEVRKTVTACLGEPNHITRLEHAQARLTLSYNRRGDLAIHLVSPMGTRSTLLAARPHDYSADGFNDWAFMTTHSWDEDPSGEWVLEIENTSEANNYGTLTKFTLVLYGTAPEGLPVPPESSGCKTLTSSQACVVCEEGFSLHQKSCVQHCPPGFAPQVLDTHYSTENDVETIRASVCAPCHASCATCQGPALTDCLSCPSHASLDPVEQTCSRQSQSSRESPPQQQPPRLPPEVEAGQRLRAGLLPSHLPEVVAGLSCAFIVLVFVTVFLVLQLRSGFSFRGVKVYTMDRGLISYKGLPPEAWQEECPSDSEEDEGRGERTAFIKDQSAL
Ubiquitin carboxyl-terminal hydrolase 1 (Homo sapiens), sequence (O94782 whole entry, looked up): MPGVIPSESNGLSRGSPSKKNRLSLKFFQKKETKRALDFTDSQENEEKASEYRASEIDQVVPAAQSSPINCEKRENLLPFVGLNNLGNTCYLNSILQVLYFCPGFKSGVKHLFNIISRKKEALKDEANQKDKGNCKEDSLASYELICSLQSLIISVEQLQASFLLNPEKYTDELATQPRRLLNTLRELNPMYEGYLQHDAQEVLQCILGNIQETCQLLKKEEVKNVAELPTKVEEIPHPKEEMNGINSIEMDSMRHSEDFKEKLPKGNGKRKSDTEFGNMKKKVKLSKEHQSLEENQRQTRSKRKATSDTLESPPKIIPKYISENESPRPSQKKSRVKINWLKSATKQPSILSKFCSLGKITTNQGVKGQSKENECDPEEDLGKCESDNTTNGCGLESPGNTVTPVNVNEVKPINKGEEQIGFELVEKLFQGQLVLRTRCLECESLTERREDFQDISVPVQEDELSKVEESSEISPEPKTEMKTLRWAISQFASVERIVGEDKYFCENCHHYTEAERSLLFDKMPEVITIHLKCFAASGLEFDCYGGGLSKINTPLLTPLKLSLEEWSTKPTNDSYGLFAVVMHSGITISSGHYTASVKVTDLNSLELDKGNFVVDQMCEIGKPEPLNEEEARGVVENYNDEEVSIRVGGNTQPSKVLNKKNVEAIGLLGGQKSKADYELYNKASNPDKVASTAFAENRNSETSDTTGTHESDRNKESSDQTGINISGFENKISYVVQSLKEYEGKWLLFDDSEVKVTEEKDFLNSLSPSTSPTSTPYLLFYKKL
Cytochrome P450 3A4 (Homo sapiens), sequence (P08684 whole entry, looked up): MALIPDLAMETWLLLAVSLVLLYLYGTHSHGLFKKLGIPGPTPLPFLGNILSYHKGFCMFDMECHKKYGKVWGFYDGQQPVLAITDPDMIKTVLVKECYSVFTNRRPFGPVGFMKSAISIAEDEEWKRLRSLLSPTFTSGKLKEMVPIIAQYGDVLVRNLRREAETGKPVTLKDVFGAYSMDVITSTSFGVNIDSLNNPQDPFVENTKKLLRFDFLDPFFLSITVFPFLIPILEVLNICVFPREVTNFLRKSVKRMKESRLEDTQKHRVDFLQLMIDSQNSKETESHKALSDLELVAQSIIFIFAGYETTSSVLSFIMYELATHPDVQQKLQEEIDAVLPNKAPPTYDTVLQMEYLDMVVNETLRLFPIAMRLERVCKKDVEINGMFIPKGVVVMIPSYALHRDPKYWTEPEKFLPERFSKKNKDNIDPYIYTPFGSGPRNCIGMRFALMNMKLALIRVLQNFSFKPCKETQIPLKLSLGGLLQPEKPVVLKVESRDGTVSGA
Calcium and integrin-binding protein 1 (Homo sapiens), sequence (Q99828 whole entry, looked up): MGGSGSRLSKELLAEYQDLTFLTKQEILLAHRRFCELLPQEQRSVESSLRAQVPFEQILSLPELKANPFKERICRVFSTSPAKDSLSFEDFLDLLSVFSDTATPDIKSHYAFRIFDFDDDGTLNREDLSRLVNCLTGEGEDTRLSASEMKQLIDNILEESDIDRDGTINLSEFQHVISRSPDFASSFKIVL

As for `CC(C)c1nn2c(=O)cc(COC(=O)c3cccc(NC(=O)c4ccccc4F)c3)nc2s1`, the Potency result in assay [1], in assay [2] and in [3] was “inactive” each time.

In the case of `CCCCc1nn2c(=O)cc(COC(=O)c3cccc(NC(=O)c4cccc(Cl)c4)c3)nc2s1`, the Potency in assay [1] was 29.6 µM (active). In addition, the Potency entry in [2] and in assay [3] was “inactive” each time.

`CCOC(=O)c1ccc(NC(=O)Cn2nnc(-c3ccc(C(F)(F)F)cc3)n2)cc1`: the Potency entry in assay [1], in assay [2] and in assay [3] was “inactive” throughout.

As for `COC(=O)c1ccc(C(=O)Nc2ccc(-c3nc4cc(NC(=O)c5ccc(C(=O)OC)cc5)ccc4o3)cc2)cc1`, the Potency entry in [1], in [2] and in assay [3] was “inactive” each time.

On to `O=C(CSc1nnc(-c2cccc([S+](=O)([O-])NC3CCCC3)c2)n1-c1ccccc1)Nc1ccc(C(=O)O)cc1`, for which the Potency entry in assay [1], in assay [2] and in assay [3] was “inactive” each time.

On to `O=C(O)Cc1cc(I)c(Oc2cc(I)c(O)c(I)c2)c(I)c1`, for which the Potency entry in assay [4], in assay [8], in assay [1], in assay [2] and in assay [3] was “inactive” each time. Besides, the outcome in assay [5] and in assay [6] was inactive. Moreover, the activity change, negative = inhibition in [7] (at 57.5 µM (top of the series)) was 3.04% (inactive). The max response was determined as 12.2% in assay [7] (measured here: cell count channel max response) and 14.7% in assay [7] (measured here: lipid channel max response).

As for `CC(C)OC(=O)c1ccc(NC(=O)CSc2nc(-c3cccs3)cc(C(F)(F)F)n2)cc1`, the Potency in assay [1] is 52.7 µM (active). The Potency entry in assay [2] and in assay [3] was “inactive” throughout.

Consider `COc1ccc(/C=C(\C#N)c2nc(-c3cc4c(ccc5ccccc54)oc3=O)cs2)cc1O`, for which the Potency entry in [1] and in assay [9] was “inactive” each time.

With `O=C(O)COc1ccccc1C1Nc2ccccc2-c2nnc(SCc3ccc(Cl)cc3)nc2O1` (configuration not stated), the Potency entry in assay [1], in [9] and in assay [3] was “inactive” in each case. Also, the Potency in assay [10] was 316 µM (active); in [11], 224 µM (active).

In the case of `O=C(OCC#CCSc1nnc(-c2cccc3ccccc23)o1)c1ccc(OC(F)(F)F)cc1`, in [1], the Potency was 46.9 µM (active). For the same molecule, the Potency result in assay [2] and in [3] was “inactive” in each case. Besides, the outcome in assay [12] was inactive.

For the molecule `Cc1oc2c(cc(NS(=O)(=O)c3ccc(C(C)C)cc3)c3ccccc32)c1C(=O)OCc1ccccc1`, the Potency result in [1], in [9] and in assay [10] was “inactive” throughout.
